# Experimental data taken from PubChem BioAssay.
# Activity calls are given as the source filed them.
# Key:
# [1] = small molecules captured by biotinylated probe aFSTL3 – biochemical, small-molecule microarray, fluorescence 635/667, stem cell growth factor project, primary screen (AID 1064); conditions: higher = more signal;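 note: measures binding of the biotinylated anti-FSTL3 antibody to printed compounds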
# [2] = binders from COS7 lysate, DM2A8 probe, primary screen, torsin A project, cell lysate, small-molecule microarray, fluorescence 635/667 (AID 1065); conditions: higher = more signal, COS7 lysate expressing mutant human TOR1A
# [3] = small molecules captured by biotinylated probe aFGF2 – biochemical, small-molecule microarray, fluorescence 635/667, stem cell growth factor project, primary screen (AID 1067); conditions: higher = more signal;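 note: measures binding of biotinylated aFGF2 protein to printed compounds on slides; z-score merges feature fluorescence and signal-to-noise across triplicate slides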
# [4] = small molecules captured by biotinylated probe aFGF10 – biochemical, small-molecule microarray, fluorescence 635/667, stem cell growth factor project, primary screen (AID 1071); conditions: higher = more signal;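 note: score merges 667 nm spot intensity and signal to noise from triplicate slides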
# [5] = target: Neurogenic locus notch homolog protein 2 (Homo sapiens) (UniProt Q04721); assay: small molecules binding Notch2 protein – biochemical, small-molecule microarray, 635 nm fluorescence, stem cell growth factors, primary screen (AID 1073); conditions: higher = more signal
# [6] = target: Pro-neuregulin-1, membrane-bound isoform (Homo sapiens) (UniProt Q02297); assay: small molecules binding neuregulin-1 protein – biochemical, small-molecule microarray, fluorescence 635/667, psychiatric disease protein project, primary screen (AID 1075); conditions: NRG1 binding, 635 nm fluorescence, higher = more signal;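 note: score combines 667 nm spot fluorescence with signal to noise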
# Sequence of Pro-neuregulin-1, membrane-bound isoform (Homo sapiens) (Q02297 whole entry, looked up, the tested form may be a part, canonical isoform): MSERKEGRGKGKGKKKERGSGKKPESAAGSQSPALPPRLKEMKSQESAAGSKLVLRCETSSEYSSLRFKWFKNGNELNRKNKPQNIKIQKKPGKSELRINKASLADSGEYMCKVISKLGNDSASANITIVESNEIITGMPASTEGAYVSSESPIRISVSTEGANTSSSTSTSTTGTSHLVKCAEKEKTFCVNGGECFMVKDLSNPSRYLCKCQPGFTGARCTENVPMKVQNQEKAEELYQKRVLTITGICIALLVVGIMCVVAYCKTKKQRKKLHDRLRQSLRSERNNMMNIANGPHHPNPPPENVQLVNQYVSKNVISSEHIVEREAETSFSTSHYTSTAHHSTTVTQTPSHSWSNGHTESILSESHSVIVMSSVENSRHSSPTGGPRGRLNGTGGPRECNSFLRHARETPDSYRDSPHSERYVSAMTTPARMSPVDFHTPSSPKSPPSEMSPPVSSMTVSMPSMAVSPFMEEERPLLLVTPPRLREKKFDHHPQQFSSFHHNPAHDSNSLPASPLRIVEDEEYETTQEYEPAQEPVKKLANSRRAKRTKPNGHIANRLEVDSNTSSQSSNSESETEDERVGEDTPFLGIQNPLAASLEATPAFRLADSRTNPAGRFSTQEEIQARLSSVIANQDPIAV
# [7] = tested on: Neuregulin-1 EGF-like domain; assay: small molecules binding NRG1 EGF domain – biochemical, small-molecule microarray, 635 nm fluorescence, primary screen (AID 1081); conditions: higher = more signal;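 note: binding of the protein to compounds printed on small-molecule microarray slides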
# [8] = FRG1 expression reporter modulators in myotubes – cell-based, C2C12 myotubes, firefly/Renilla luciferase, luminescence, FRG1 inhibition for FSHD, primary screen (AID 1084); conditions: FRG1 promoter luciferase, higher = more signal, called active from +8 up or from −8 down
# [9] = small molecules captured by biotinylated probe aFST – biochemical, small-molecule microarray, fluorescence 635/667, stem cell growth factor project, primary screen (AID 1086); conditions: higher = more signal;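 note: score merges 667 nm fluorescence with signal-to-noise of each printed compound spot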
# [10] = binders of probe aHhip on microarray, primary screen, stem cell growth factor project, biochemical, small-molecule microarray, fluorescence 635/667 (AID 1087); conditions: higher = more signal;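 note: score merges spot fluorescence at 667nm with spot signal to noise ratio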
# [11] = tested on: PRMT1 (protein arginine N-methyltransferase 1); assay: small molecules binding arginine methyltransferase PRMT1 – biochemical, small-molecule microarray, 635 nm fluorescence, primary screen (AID 1088); conditions: higher = more signal;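 note: binding of Prmt1 protein to compounds spotted on small-molecule microarray slides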
# [12] = growth effects on S. cerevisiae YJM789 – YJM789 clinical isolate, OD600, 24 h, basal, primary screen (AID 1089); conditions: higher = more signal, called active from +8 up or from −8 down;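 note: growth of clinical yeast isolate S. cerevisiae YJM 789 seeded 1000 cells per well; test concentration not given here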
# [13] = S. pombe growth modifiers, basal conditions – strain 972, OD600, 24 h, no modulator, primary screen (AID 1090);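 note: basal condition with compound alone and no growth modifier present; test concentration not given here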; conditions: S. pombe 972 growth, higher = more signal, called active from +8 up or from −8 down
# [14] = budding yeast growth modifiers under rapamycin – strain BY4716, OD600, 96 h, primary screen (AID 1091); note: test concentration not given here; conditions: S. cerevisiae BY4716 + rapamycin, higher = more signal, called active from +8 up or from −8 down
# [15] = target: Torsin-1A-interacting protein 2 (Homo sapiens) (UniProt Q8NFQ8); assay: small molecules binding lysate-expressed LULL1 – cell lysate, human LULL1 lysate, 635/667 nm fluorescence, primary screen (AID 1092); conditions: small-molecule microarray, hLULL1 lysate binding, 635 nm fluorescence; higher = more signal;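 note: probe is lysate of COS7 cells overexpressing human LULL1; score merges per-feature 667 nm fluorescence with signal-to-noise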
# Sequence of Torsin-1A-interacting protein 2 (Homo sapiens) (Q8NFQ8 whole entry, looked up): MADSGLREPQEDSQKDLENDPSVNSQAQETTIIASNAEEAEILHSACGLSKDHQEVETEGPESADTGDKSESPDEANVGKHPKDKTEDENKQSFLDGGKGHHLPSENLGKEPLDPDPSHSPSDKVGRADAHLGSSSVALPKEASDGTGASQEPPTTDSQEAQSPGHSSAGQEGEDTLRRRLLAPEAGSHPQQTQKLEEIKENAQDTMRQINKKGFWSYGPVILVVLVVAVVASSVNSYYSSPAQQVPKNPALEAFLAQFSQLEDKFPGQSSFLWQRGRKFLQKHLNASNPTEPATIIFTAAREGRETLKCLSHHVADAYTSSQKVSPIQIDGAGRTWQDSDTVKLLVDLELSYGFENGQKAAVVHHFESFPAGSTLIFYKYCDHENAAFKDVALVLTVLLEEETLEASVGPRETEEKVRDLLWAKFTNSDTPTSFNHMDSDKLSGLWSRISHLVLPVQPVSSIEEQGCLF
# [16] = optical density change of DRC41 E. coli – strain DRC41, OD650, 24 h, E. coli filamentation project, primary screen (AID 1093);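 note: MC1000 strain lacking acrAB efflux and sulA so SOS filamentation is blocked; test concentration not given here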; conditions: E. coli DRC41 growth, higher = more signal, called active from +8 up or from −8 down
# [17] = probe aLefty2 binding to arrayed compounds – biochemical, biotinylated probe, 635/667 nm fluorescence, primary screen (AID 1094); conditions: small-molecule microarray, higher = more signal;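 note: score merges spot fluorescence near 667 nm with spot signal-to-noise ratio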
# [18] = tested on: Noggin (protein binding on small-molecule microarray); assay: small molecules binding Noggin protein – biochemical, 635/667 nm fluorescence, primary screen (AID 1095); conditions: 635 nm fluorescence, higher = more signal;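 note: score merges 667 nm feature fluorescence with signal to noise over triplicate slides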
# [19] = target: Neurogenic locus notch homolog protein 3 (Homo sapiens) (UniProt Q9UM47); assay: small molecules binding NOTCH3 protein – biochemical, 635/667 nm fluorescence, primary screen (AID 1096); conditions: small-molecule microarray, 635 nm fluorescence, higher = more signal
# Sequence of Neurogenic locus notch homolog protein 3 (Homo sapiens) (Q9UM47 whole entry, looked up): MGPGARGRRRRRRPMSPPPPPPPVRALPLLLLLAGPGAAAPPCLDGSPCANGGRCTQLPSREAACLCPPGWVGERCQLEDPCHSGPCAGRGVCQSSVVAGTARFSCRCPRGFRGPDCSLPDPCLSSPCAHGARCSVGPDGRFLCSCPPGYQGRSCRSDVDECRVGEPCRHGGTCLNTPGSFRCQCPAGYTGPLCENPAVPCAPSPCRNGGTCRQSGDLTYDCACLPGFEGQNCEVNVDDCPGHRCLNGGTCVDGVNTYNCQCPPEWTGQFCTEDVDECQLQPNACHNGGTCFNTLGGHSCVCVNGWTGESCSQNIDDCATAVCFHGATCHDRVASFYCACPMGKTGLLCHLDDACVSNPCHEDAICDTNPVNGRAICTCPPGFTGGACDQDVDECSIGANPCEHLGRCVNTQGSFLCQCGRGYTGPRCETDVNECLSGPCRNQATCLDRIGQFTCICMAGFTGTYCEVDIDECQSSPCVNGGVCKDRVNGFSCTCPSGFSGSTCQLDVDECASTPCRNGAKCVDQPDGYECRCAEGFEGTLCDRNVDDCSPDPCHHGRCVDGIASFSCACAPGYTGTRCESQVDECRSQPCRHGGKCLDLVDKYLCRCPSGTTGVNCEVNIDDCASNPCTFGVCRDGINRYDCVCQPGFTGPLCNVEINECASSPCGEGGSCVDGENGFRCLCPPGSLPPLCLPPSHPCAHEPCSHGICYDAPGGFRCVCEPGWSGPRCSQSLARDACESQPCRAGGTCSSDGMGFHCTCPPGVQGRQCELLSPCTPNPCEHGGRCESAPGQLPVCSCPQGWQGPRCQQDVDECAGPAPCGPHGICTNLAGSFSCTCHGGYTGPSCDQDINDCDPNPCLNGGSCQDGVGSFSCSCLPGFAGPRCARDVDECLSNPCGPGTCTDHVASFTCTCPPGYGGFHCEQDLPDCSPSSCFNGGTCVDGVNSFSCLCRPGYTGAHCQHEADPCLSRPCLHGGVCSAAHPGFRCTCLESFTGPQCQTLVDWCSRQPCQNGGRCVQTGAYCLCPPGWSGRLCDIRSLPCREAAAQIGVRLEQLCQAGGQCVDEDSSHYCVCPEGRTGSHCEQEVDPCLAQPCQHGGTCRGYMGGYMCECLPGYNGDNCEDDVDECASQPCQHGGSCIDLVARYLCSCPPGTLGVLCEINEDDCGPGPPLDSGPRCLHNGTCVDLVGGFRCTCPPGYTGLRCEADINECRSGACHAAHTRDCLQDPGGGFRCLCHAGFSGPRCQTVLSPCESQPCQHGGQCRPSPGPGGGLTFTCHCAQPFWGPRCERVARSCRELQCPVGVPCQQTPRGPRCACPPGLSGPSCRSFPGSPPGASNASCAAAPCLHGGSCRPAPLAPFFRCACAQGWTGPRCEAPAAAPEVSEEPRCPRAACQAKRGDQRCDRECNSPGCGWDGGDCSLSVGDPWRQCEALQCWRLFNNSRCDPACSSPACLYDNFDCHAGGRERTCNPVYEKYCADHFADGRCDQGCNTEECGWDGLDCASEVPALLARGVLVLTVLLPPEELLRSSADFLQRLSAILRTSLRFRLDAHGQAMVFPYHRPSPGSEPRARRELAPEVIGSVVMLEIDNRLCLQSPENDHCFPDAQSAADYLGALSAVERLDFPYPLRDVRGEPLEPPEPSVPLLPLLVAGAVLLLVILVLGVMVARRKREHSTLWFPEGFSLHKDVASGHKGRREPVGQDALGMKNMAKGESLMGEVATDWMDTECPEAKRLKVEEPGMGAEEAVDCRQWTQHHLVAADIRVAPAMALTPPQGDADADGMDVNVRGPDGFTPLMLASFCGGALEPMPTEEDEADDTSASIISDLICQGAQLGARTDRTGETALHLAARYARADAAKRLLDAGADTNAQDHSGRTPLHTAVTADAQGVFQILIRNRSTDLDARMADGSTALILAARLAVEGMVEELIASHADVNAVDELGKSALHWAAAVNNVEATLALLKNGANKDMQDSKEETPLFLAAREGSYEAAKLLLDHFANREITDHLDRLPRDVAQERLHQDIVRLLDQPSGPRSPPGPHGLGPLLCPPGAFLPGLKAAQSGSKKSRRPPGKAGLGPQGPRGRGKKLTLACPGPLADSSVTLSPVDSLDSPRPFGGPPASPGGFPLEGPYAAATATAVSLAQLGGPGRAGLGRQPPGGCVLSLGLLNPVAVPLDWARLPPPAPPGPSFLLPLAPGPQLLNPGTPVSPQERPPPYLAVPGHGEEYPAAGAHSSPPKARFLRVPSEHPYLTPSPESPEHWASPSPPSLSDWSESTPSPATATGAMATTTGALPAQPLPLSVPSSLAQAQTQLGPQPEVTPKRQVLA
# [20] = probe aEGFR binding to arrayed compounds – biochemical, biotinylated probe, 635/667 nm fluorescence, primary screen (AID 1097); conditions: small-molecule microarray, higher = more signal;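 note: probe is a biotinylated anti-EGFR antibody binding compounds printed on slides; score combines fluorescence near 667 nm and signal to noise of each spot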
Compound,composite z-score [1],composite z-score [2],composite z-score [3],composite z-score [4],composite z-score [5],composite z-score [6],composite z-score [7],z-score [8],composite z-score [9],composite z-score [10],composite z-score [11],z-score [12],z-score [13],z-score [14],composite z-score [15],z-score [16],composite z-score [17],composite z-score [18],composite z-score [19],composite z-score [20]
O=C1[C@H]2[C@H]3[C@H](O)[C@H](O)CC(=NOC[C@@H](O)COCc4ccco4)[C@@H]3CC[C@H]2C(=O)N1C[C@@H]1CCCO1,-0.861,2.29,-0.213,-0.32,-0.323,-0.271,1.22,-0.218 (inactive),-0.14,0.0139,1.37,0.715 (inactive),1.01 (inactive),0.714 (inactive),-0.239,1.05 (inactive),-0.0732,0.997,0.395,-0.344
CCOC(=O)[C@H](Cc1ccccc1)NC(=O)CCC1CC(OC(=O)NCCc2ccc(F)cc2)CC2(CCCC(COC(=O)NCCCN3CCCC3=O)O2)O1 (stereo not given in full),-0.478,0.291,-0.0628,0.328,1.16,0.533,0.394,-1.9 (inactive),0.326,-0.0994,1.37,-1.68 (inactive),-0.574 (inactive),0.674 (inactive),2,-0.806 (inactive),-0.0986,0.373,1.14,0.006
CCOC(=O)[C@H](Cc1ccccc1)NC(=O)CCC1CC(OC(=O)NCCc2ccc(F)cc2)CC2(CCCC(COC(=O)NCCOC)O2)O1 (stereo not given in full),-0.584,0.114,-0.0291,0.868,1.04,0.326,1.11,0.753 (inactive),0.169,-0.248,1.46,0.197 (inactive),0.143 (inactive),-0.16 (inactive),1.73,0.769 (inactive),-0.147,0.325,0.796,0.153
O=C(NN=C1C[C@@H](O)[C@@H](O)[C@@H]2[C@@H]3C(=O)N(C4CCCCC4)C(=O)[C@@H]3CC[C@@H]12)OCc1ccccc1,-0.107,0.2,-0.0667,0.0505,-0.103,-0.32,-0.235,0.448 (inactive),0.818,-0.16,-0.492,0.313 (inactive),-0.452 (inactive),-0.157 (inactive),-0.181,0.572 (inactive),-0.372,-0.248,0.256,-0.0262
C=Cc1ccc([C@H]2N[C@H](C(=O)O)CC[C@@H]2C)cc1,-0.372,0.056,-0.156,0.145,-0.226,-0.284,0.564,1.35 (inactive),-0.0301,0.0399,-1.29,-0.382 (inactive),-0.261 (inactive),-0.676 (inactive),-0.447,0.58 (inactive),0.0772,0.0295,0.417,-0.0349
CC(C)=NOC[C@@H](C)[C@H](OCc1ccccc1)C(C)C,0.245,-0.381,-0.147,-0.303,-0.885,-0.277,-0.372,0.755 (inactive),-0.21,0.163,-0.465,0.682 (inactive),-0.207 (inactive),0.752 (inactive),-0.602,0.0184 (inactive),-0.127,1.06,-1.12,-0.0656
O=C1C=C[C@@H](O)[C@@H]2[C@@H]3C(=O)N(C[C@@H]4CCCO4)C(=O)[C@@H]3CC[C@@H]12,-0.518,0.0078,-0.103,0.458,0.141,-0.0326,0.691,-0.241 (inactive),0.041,-0.136,-0.168,0.026 (inactive),-0.479 (inactive),0.818 (inactive),0.276,0.656 (inactive),-0.139,0.54,0.541,-0.0208
COC(=O)[C@H]1[C@@H](O)[C@@]2(O)c3ccccc3O[C@@]2(c2ccccc2)[C@@H]1c1ccccc1,1.08,0.177,-0.114,0.269,0.254,-0.68,0.768,-0.886 (inactive),0.0643,-0.301,-0.701,0.0966 (inactive),0.226 (inactive),0.705 (inactive),0.124,0.685 (inactive),-0.0324,-0.169,-0.104,-0.123
CCOC(=O)NN=C1C[C@@H](O)[C@@H](O)[C@@H]2[C@@H]3C(=O)N(Cc4ccc5c(c4)OCO5)C(=O)[C@@H]3CC[C@H]12,-0.428,0.0687,-0.113,-0.388,-0.434,0.279,0.678,0.855 (inactive),0.625,-0.0645,0.667,-0.126 (inactive),0.119 (inactive),-0.6 (inactive),2.31,0.203 (inactive),-0.289,0.303,-0.578,-0.0978
CC(C)(C)N1C(=O)[C@H]2[C@H]3[C@H](O)[C@H](O)CC(=NO[C@@H]4O[C@H](CO)[C@@H](O)[C@H](O)[C@H]4O)[C@H]3CC[C@H]2C1=O,-0.477,0.128,-0.17,0.569,0.45,0.947,0.389,0.599 (inactive),0.263,-0.0994,0.693,0.768 (inactive),-1.05 (inactive),-0.235 (inactive),0.959,-0.864 (inactive),-0.0603,0.593,0.155,0.0334
